{"source": "PubChem BioAssay (NCATS)", "note": "A number with no mark means an inactive call. Records with an inconclusive call do not appear. Calls of active or inactive are those of the source. Calls come from the whole dose curve; as a rule, active = well fitted curve in the direction sought with a large enough effect; inconclusive = small, poorly fitted or top-dose-only effect, or another doubt; inactive = no such curve, though single readings can be large; an effect the other way counts as inactive or inconclusive."}
{"target": "Luciferin 4-monooxygenase (Photinus pyralis) (UniProt P08659)", "assay": "Primary firefly luciferase (FLuc) qHTS assay for identification of artifact compounds. (AID 1845220); note: nearly all actives have a fitted effect of over 60% in size; note: potency is the fitted concentration of half-maximal effect;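 for activity change, negative = inhibition: plate controls were DMSO vehicle for no effect and no enzyme for full effect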", "conditions": "purified firefly luciferase, luminescence, 5 min; series mostly up to 54.1 µM; activity change, negative = inhibition: at the top concentration", "summary_of_the_method": "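Titrated compounds were incubated 15 min at RT, protected from light, with luciferin and ATP at 10 uM; reaction started with 10 nM FLuc, luminescence imaged at 5 min, and concentration-response fitted by Hill equation.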"}
{"smiles": "CCN1CCN(c2cc(-c3ccc(F)cc3)c3c(n2)CCCCCC3)CC1", "activity change, negative = inhibition": "1.99%"}
{"smiles": "CCC(C(=O)NC(=O)NC(C)=O)c1ccccc1", "note": "(stereo not drawn)", "outcome": "inactive"}
{"smiles": "Brc1ccc([C@H]2CN3CCSC3=N2)cc1", "activity change, negative = inhibition": "1.67%"}
{"smiles": "O=C1NC2CCCCN2C12CCN(CCCN1c3ccccc3CCc3ccc(Cl)cc31)CC2", "note": "(stereo not drawn)", "activity change, negative = inhibition": "4.07%"}
{"smiles": "CCOC(=O)c1ccc(OCCN2C[C@H](O)[C@@H](O)[C@H](O)[C@H]2CO)cc1", "outcome": "inactive"}
{"smiles": "CC(C)(C)c1nnc(NS(=O)(=O)c2ccccc2)s1", "activity change, negative = inhibition": "-3.46%"}
{"smiles": "CC(C(=O)O)c1ccc(/C=C2\\CCCCC2=O)cc1", "note": "(stereo not drawn)", "Potency": "23.9 µM (active)"}
{"smiles": "Cn1cc(S(C)=O)c(=O)c2ccc(F)cc21", "note": "(stereo not drawn)", "activity change, negative = inhibition": "-8.08%"}
{"smiles": "CC(=O)Oc1ccc(C2(c3ccc(OC(C)=O)cc3)Oc3ccccc3NC2=O)cc1", "activity change, negative = inhibition": "-0.475%"}
{"smiles": "O=C(O)CNC(=O)CNC(=O)CNC(=O)CSC(=O)c1ccccc1", "outcome": "inactive"}
{"smiles": "O=C(CCCCCCCCC#CI)Oc1ccccc1", "outcome": "inactive"}
{"smiles": "O=[N+]([O-])c1nccn1CO[C@@H](CO)[C@H](O)CO", "activity change, negative = inhibition": "1.12%"}
{"smiles": "CN(CC1(C)CCCO1)S(=O)(=O)c1ccc(Cl)c(S(N)(=O)=O)c1", "note": "(stereo not drawn)", "activity change, negative = inhibition": "-2.87%"}
{"smiles": "CCc1cc(S(=O)(=O)O)c2cc(C(C)C)cccc1-2", "outcome": "inactive"}
{"smiles": "C[N+]1(CC2COC(c3ccccc3)(c3ccccc3)O2)CCCCC1", "note": "(stereo not drawn)", "activity change, negative = inhibition": "-29.5% [at 25.7 µM]"}
{"smiles": "O=C(CCC1CCN(Cc2ccccc2)CC1)c1ccc2c(c1)NCCCC2", "outcome": "inactive"}
{"smiles": "CCOC(=O)Cn1cccc1-c1nc(-c2ccc(OC)cc2)c(-c2ccc(OC)cc2)s1", "activity change, negative = inhibition": "-3.52%"}
{"system": "not listed separately", "assay": "Primary fluorescence-based thiol-reactive (MSTI) qHTS assay for identification of artifact compounds. (AID 1845221); note: nearly all actives have a fitted effect of over 65% in size; note: potency is the fitted concentration of half-maximal effect;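 for activity change, negative = thiol reactive: thiol-reactive compounds lower the probe fluorescence signal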", "conditions": "MSTI thiol-reactivity probe, 1 h; series mostly up to 53.8 µM; activity change, negative = thiol reactive: at the top concentration", "summary_of_the_method": "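Reactivity toward the thiol probe MSTI (4 uM) is scored by fluorescence at Ex/Em 525/598 nm after 1 h at room temperature. Acetyl-MSTI and MSTI define the activity scale.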"}
{"smiles": "CCN1CCN(c2cc(-c3ccc(F)cc3)c3c(n2)CCCCCC3)CC1", "activity change, negative = thiol reactive": "32.8%"}
{"smiles": "CCC(C(=O)NC(=O)NC(C)=O)c1ccccc1", "note": "(stereo not drawn)", "activity change, negative = thiol reactive": "8.05%"}
{"smiles": "Brc1ccc([C@H]2CN3CCSC3=N2)cc1", "activity change, negative = thiol reactive": "2.87%"}
{"smiles": "O=C1NC2CCCCN2C12CCN(CCCN1c3ccccc3CCc3ccc(Cl)cc31)CC2", "note": "(stereo not drawn)", "activity change, negative = thiol reactive": "-3.02%"}
{"smiles": "CCOC(=O)c1ccc(OCCN2C[C@H](O)[C@@H](O)[C@H](O)[C@H]2CO)cc1", "activity change, negative = thiol reactive": "13.4%"}
{"smiles": "CC(C)(C)c1nnc(NS(=O)(=O)c2ccccc2)s1", "activity change, negative = thiol reactive": "3.58%"}
{"smiles": "CCOC(=O)c1ccc(NC(=O)CN2CCCCC2)cc1", "activity change, negative = thiol reactive": "40.3%"}
{"smiles": "CC(C(=O)O)c1ccc(/C=C2\\CCCCC2=O)cc1", "note": "(stereo not drawn)", "activity change, negative = thiol reactive": "8.59%"}
{"smiles": "Cn1cc(S(C)=O)c(=O)c2ccc(F)cc21", "note": "(stereo not drawn)", "activity change, negative = thiol reactive": "2.72%"}
{"smiles": "CC(=O)Oc1ccc(C2(c3ccc(OC(C)=O)cc3)Oc3ccccc3NC2=O)cc1", "activity change, negative = thiol reactive": "23.8%"}
{"smiles": "O=C(O)CNC(=O)CNC(=O)CNC(=O)CSC(=O)c1ccccc1", "activity change, negative = thiol reactive": "3.51%"}
{"smiles": "O=C(CCCCCCCCC#CI)Oc1ccccc1", "activity change, negative = thiol reactive": "9.9%"}
{"smiles": "O=[N+]([O-])c1nccn1CO[C@@H](CO)[C@H](O)CO", "activity change, negative = thiol reactive": "3.74%"}
{"smiles": "CN(CC1(C)CCCO1)S(=O)(=O)c1ccc(Cl)c(S(N)(=O)=O)c1", "note": "(stereo not drawn)", "activity change, negative = thiol reactive": "49.2%"}
{"smiles": "C=CC[N+]1([C@H]2C[C@H]3[C@@H]4CC[C@H]5C[C@H](OC(C)=O)[C@@H](N6CCCCC6)C[C@]5(C)[C@H]4CC[C@]3(C)[C@H]2OC(=O)CC)CCCCC1", "activity change, negative = thiol reactive": "12.5%"}
{"smiles": "CCc1cc(S(=O)(=O)O)c2cc(C(C)C)cccc1-2", "Potency": "0.844 µM (active)"}
{"smiles": "C[N+]1(CC2COC(c3ccccc3)(c3ccccc3)O2)CCCCC1", "note": "(stereo not drawn)", "activity change, negative = thiol reactive": "37.5% [at 25.6 µM]"}
{"smiles": "O=C(CCC1CCN(Cc2ccccc2)CC1)c1ccc2c(c1)NCCCC2", "activity change, negative = thiol reactive": "11.7%"}
{"smiles": "CCOC(=O)Cn1cccc1-c1nc(-c2ccc(OC)cc2)c(-c2ccc(OC)cc2)s1", "activity change, negative = thiol reactive": "-2.12%"}
{"system": "Nanoluciferase (engineered Oplophorus gracilirostris luciferase)", "assay": "Primary Nanoluciferase (NLuc) qHTS assay for identification of artifact compounds. (AID 1845222);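 note: NLuc secreted into diluted conditioned medium of S16 cells; 0% = DMSO and -100% = no enzyme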", "conditions": "NLuc-conditioned medium, Nano-Glo luminescence, 5 min; series mostly up to 54.1 µM; activity, negative = inhibition: at the top concentration", "summary_of_the_method": "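qHTS format, against NLuc in S16 cell-conditioned medium. Nano-Glo substrate 1:100 was added after 15 min at room temperature. Luminescence was taken after a further 5 min.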"}
{"smiles": "CCN1CCN(c2cc(-c3ccc(F)cc3)c3c(n2)CCCCCC3)CC1", "activity, negative = inhibition": "0%"}
{"smiles": "CCC(C(=O)NC(=O)NC(C)=O)c1ccccc1", "note": "(stereo not drawn)", "activity, negative = inhibition": "0.0727%"}
{"smiles": "Brc1ccc([C@H]2CN3CCSC3=N2)cc1", "activity, negative = inhibition": "2.07%"}
{"smiles": "O=C1NC2CCCCN2C12CCN(CCCN1c3ccccc3CCc3ccc(Cl)cc31)CC2", "note": "(stereo not drawn)", "activity, negative = inhibition": "1.95%"}
{"smiles": "CCOC(=O)c1ccc(OCCN2C[C@H](O)[C@@H](O)[C@H](O)[C@H]2CO)cc1", "activity, negative = inhibition": "2.03%"}
{"smiles": "CCOC(=O)c1ccc(NC(=O)CN2CCCCC2)cc1", "activity, negative = inhibition": "2.51%"}
{"smiles": "CC(C(=O)O)c1ccc(/C=C2\\CCCCC2=O)cc1", "note": "(stereo not drawn)", "activity, negative = inhibition": "-12.3%"}
{"smiles": "Cn1cc(S(C)=O)c(=O)c2ccc(F)cc21", "note": "(stereo not drawn)", "activity, negative = inhibition": "-0.513%"}
{"smiles": "CC(=O)Oc1ccc(C2(c3ccc(OC(C)=O)cc3)Oc3ccccc3NC2=O)cc1", "activity, negative = inhibition": "2.58%"}
{"smiles": "O=C(O)CNC(=O)CNC(=O)CNC(=O)CSC(=O)c1ccccc1", "activity, negative = inhibition": "1.95%"}
{"smiles": "O=[N+]([O-])c1nccn1CO[C@@H](CO)[C@H](O)CO", "activity, negative = inhibition": "0.817%"}
{"smiles": "CN(CC1(C)CCCO1)S(=O)(=O)c1ccc(Cl)c(S(N)(=O)=O)c1", "note": "(stereo not drawn)", "activity, negative = inhibition": "-0.953%"}
{"smiles": "C=CC[N+]1([C@H]2C[C@H]3[C@@H]4CC[C@H]5C[C@H](OC(C)=O)[C@@H](N6CCCCC6)C[C@]5(C)[C@H]4CC[C@]3(C)[C@H]2OC(=O)CC)CCCCC1", "activity, negative = inhibition": "2.97%"}
{"smiles": "CCc1cc(S(=O)(=O)O)c2cc(C(C)C)cccc1-2", "activity, negative = inhibition": "-8.31%"}
{"smiles": "C[N+]1(CC2COC(c3ccccc3)(c3ccccc3)O2)CCCCC1", "note": "(stereo not drawn)", "activity, negative = inhibition": "-8.05% [at 25.7 µM]"}
{"smiles": "O=C(CCC1CCN(Cc2ccccc2)CC1)c1ccc2c(c1)NCCCC2", "activity, negative = inhibition": "2.51%"}
{"smiles": "CCOC(=O)Cn1cccc1-c1nc(-c2ccc(OC)cc2)c(-c2ccc(OC)cc2)s1", "activity, negative = inhibition": "1.78%"}
